HCMV antiviral: qHTS Assay for inhibitors of the human cytomegalovirus (HCMV); 410,000 tested, 4.5% active; HFF cells, HCMV-luciferase reporter, 72 h; hits give low values; activity change, negative = inhibition, % at 57.5 µM; in the data active = activity change below about -60%; inconclusive = no clear call, values can overlap the other calls; inactive = above about -39%
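Cell-based, HFFs, 1000 cells/well, 16 h 37C; cpds in DMSO + HCMV-luc, MOI 1 PFU/cell; 72 h 37C; OneGlo luminescence after 5 min RT; norm. to buffer vs Salinomycin 10uM.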
Pf growth 96h: Primary qHTS for delayed death inhibitors of the malarial parasite plastid, 96 hour incubation. P. falciparum luciferase reporter growth, 96 h. 320,000 tested, 6.9% active. Potency, µM (top dose mostly 28.7 µM), actives largely listed as inhibitors
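Infected RBCs, 2% Hct / 0.05% parasitemia final; luciferase-reporter P. falciparum; cpd 96 h, 37 C, 5% CO2; luciferase detection reagent; luminescence.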
HCV inh: qHTS Assay for Inhibitors of Hepatitis C Virus (HCV) | Huh7.5.1 HCVcc-Cre infection, luciferase reporter, 44 h | Potency, µM (highest dose often 41.8 µM), hits mostly inhibitors | 340,000 tested, 3.4% active | AID 651820, 2012
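Luciferase read-out (15 sec integration) after a 15 min room-temperature substrate step quantifies HCVcc-Cre infection. Cells, 1,000 per well, had compound added 4 h post-plating, then virus at ~0.5 moi, and were cultured 44 h.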
Pf growth 48h: Primary qHTS for delayed death inhibitors of the malarial parasite plastid, 48 hour incubation | P. falciparum luciferase growth in erythrocytes, 48 h | Potency, µM (highest dose often 28.7 µM), actives largely listed as inhibitors | 310,000 tested, 5.9% active | AID 504832, 2011
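Compounds are pin-transferred into medium, infected erythrocytes (2% hematocrit, 0.1% parasitemia final) are added, and plates sit one parasite generation at 37 C in 5% CO2. Detection reagent is then added and luminescence measured.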
Each line names hits and unclear results; the compound was inactive in the other large screens. The list is not random: actives were taken first. Their share in the collection is about 13%. Unless noted, calls follow the shape of the dose curve; as a rule, active = well fitted inhibition curve with a large enough effect; inconclusive = small, poorly fitted or top-dose-only effect, or another doubt; inactive = no such curve, though single readings can be large or run the other way.

CC1(C(=O)N/N=C/c2ccccc2)CC1(Cl)Cl (stereo unspecified)	Pf growth 96h 3.3µM
COC(=O)c1c(NC(=O)c2cc3ccccc3c(=O)o2)sc2c1CCCC2	none (no result: Pf growth 96h, HCV inh, Pf growth 48h)
CC(=O)COC(=O)c1cccc(N2C(=O)C3C4C=CC(C4)C3C2=O)c1 (stereo unspecified)	Pf growth 96h 13µM
Cc1ccc(C(=O)CN(C(=O)c2ccc(Cl)cc2)N2C(=O)CCC2=O)cc1	none
COc1cccc(NC(=O)C(Cc2ccccc2)N2Cc3ccccc3C2=O)c1 (stereo unspecified)	none (no result: Pf growth 96h, HCV inh, Pf growth 48h)
O=C(NCc1nnc(SCc2ccc(C(F)(F)F)cc2)n1-c1ccccc1)C12CC3CC(CC(C3)C1)C2	Pf growth 96h 1.7µM, HCV inh inconclusive, Pf growth 48h inconclusive
COC(=O)CSC1=C(C#N)C(c2ccccc2)CC(=O)N1 (stereo unspecified)	Pf growth 96h 9.3µM
O=C(Nc1cccnc1)c1ccco1	HCMV antiviral -82 (no result: Pf growth 48h)
O=C(C[n+]1ccccc1)N/N=C/c1ccccc1F	none
Cc1cc(Br)ccc1SCC(=O)OC/C(O)=C(\C#N)c1nc2ccccc2[nH]1	HCMV antiviral -83.8
Cc1ccc(CNC(=O)C(=O)NCC(c2cccs2)S(=O)(=O)c2ccc(C)cc2)cc1 (stereo unspecified)	none (no result: Pf growth 96h, HCV inh, Pf growth 48h)
C=CCOn1c(C)c(C(C)=O)c2c3no[n+]([O-])c3ccc21	HCMV antiviral inconclusive, Pf growth 96h inconclusive, HCV inh inconclusive
CC1(C)Cc2c(C#N)c(NCCN3CCOCC3)nc(-c3ccco3)c2CO1	Pf growth 96h 10.4µM, HCV inh inconclusive, Pf growth 48h 13.1µM
N#C[C@H](c1ccccc1)C1CCN(C(=O)c2ccco2)CC1	none (no result: Pf growth 96h, HCV inh, Pf growth 48h)
CC1=C(c2cccc(Cl)c2)S(=O)(=O)NC1=NCc1ccccc1C	none (no result: Pf growth 96h, HCV inh, Pf growth 48h)
O=C(Nc1ccc(F)cc1Cl)C1Cc2ccccc2N1C(=O)c1ccccc1 (stereo unspecified)	none (no result: Pf growth 96h, HCV inh, Pf growth 48h)
CN(Cc1ccccc1F)c1nc(-c2cccs2)nc2ccccc12	HCMV antiviral -60, HCV inh inconclusive, Pf growth 48h 9.3µM
CCOC(=O)C1=C(C)N(c2ccccc2)C(=O)C1CC(=O)O (stereo unspecified)	Pf growth 96h 12µM
CCOc1ccccc1C1CC(c2ccc(Br)cc2)Nc2nc(N)nn21 (stereo unspecified)	Pf growth 96h 7.4µM, Pf growth 48h inconclusive
CCOc1ccccc1NC(=O)C1=C(C)Nc2ncnn2C1c1ccccn1 (stereo unspecified)	none (no result: Pf growth 96h, HCV inh, Pf growth 48h)
Cc1ccc(C(=O)NCCC2=CCCCC2)cc1S(=O)(=O)N1CCOCC1	Pf growth 96h inconclusive, Pf growth 48h 11.7µM
Cc1ccc(S(=O)(=O)/N=C2\C=C(NS(=O)(=O)c3ccccc3)C(=O)c3ccccc32)cc1	none (no result: Pf growth 96h, Pf growth 48h)
O=C(NCc1cccc(Cl)c1)c1cnc(N2CCCCC2)c2ccccc12	none (no result: Pf growth 96h, HCV inh, Pf growth 48h)
O=C(Nc1ccc(Cl)cc1)N(Cc1nc2ccccc2c(=O)[nH]1)Cc1cccs1	Pf growth 96h 3.3µM, HCV inh inconclusive, Pf growth 48h 15µM
COc1ccc(CNC(=O)C(c2ccc(C)cc2)N(Cc2cccs2)C(=O)c2ccc3c(c2)OCCO3)cc1 (stereo unspecified)	HCMV antiviral inconclusive, HCV inh 11.2µM, Pf growth 48h inconclusive
COc1cccc(-n2c(O)c(C=NCc3ccc4c(c3)OCO4)c(=O)[nH]c2=O)c1	HCMV antiviral -105
Cc1ccc(NC(=O)c2cnc(N3CCCCC3)c3ccccc23)c(C)c1	none (no result: Pf growth 96h, HCV inh, Pf growth 48h)
O=C(OCC1CCCO1)c1ccc2c(c1)N(Cc1ccccc1)C(=O)c1ccccc1S2(=O)=O (stereo unspecified)	none (no result: Pf growth 96h, HCV inh, Pf growth 48h)
O=C(c1ccc([N+](=O)[O-])cc1)N1CCc2ccccc2C1	HCMV antiviral -67.5
CCOc1ccccc1Nc1ncnc2ccc(Br)cc12	Pf growth 96h inconclusive, HCV inh 22µM
CCCN1CC=C2C(C#N)=C(N)C(C#N)(C#N)C(c3cccc(OC)c3OC)C2C1 (stereo unspecified)	HCV inh inconclusive, Pf growth 48h inconclusive (no result: Pf growth 96h)
Cc1cc(C)cc(N2C(=O)N(Cc3cccc(F)c3)c3ccccc3S2(=O)=O)c1	none (no result: Pf growth 96h, HCV inh, Pf growth 48h)
Cc1ccccc1Cn1c(SCc2ccc(C(=O)NCc3cccs3)cc2)nc2ccncc21	none (no result: Pf growth 96h, HCV inh, Pf growth 48h)
Cc1[nH]c2ccccc2c1C(=O)COC(=O)Cn1c(C(F)(F)F)nc2ccccc21	none
CC(C)NC(=O)COc1ccc(S(=O)(=O)N2CCCC2)cc1	Pf growth 96h 1.5µM
CCOC(=O)c1ccc(NC(=O)C2CCCN(S(=O)(=O)c3ccc(F)cc3)C2)cc1 (stereo unspecified)	Pf growth 96h 8.3µM, HCV inh inconclusive (no result: Pf growth 48h)
CC(=O)Nc1ccc2c(c1)CC1(C(=O)N(C)C(=O)N(C)C1=O)C1CCCN21 (stereo unspecified)	none (no result: Pf growth 48h)
